“And” between values parts separate entries of the source, which are not always exact repeats. Equal values may be shown once. Inconclusive results are not listed. A call without a number means that no potency is given here. More than one record can exist for a structure, and the calls need not agree. The source made the active and inactive calls. Unless noted, calls follow the shape of the dose curve; as a rule, active = well fitted curve in the direction sought with a large enough effect in the repeat runs; inconclusive = weak or mixed curves; inactive = no such curve, though single readings can be large; an effect the other way counts as inactive or inconclusive.
What was measured:
[1] = qHTS assay to identify small molecule antagonists of the glucocorticoid receptor (GR) signaling pathway - cell viability counter screen (AID 720693); also: nearly all actives have a fitted effect of over 55% in size
[2] = qHTS assay for identifying genotoxic compounds that show differential cytotoxicity against isogenic chicken DT40 cell lines with known DNA damage response pathways - wild type cell line (AID 743012); also: nearly all actives have a fitted effect of over 60% in size
Summary of the method: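 Cytotoxicity in repair-proficient parental chicken DT40 cells serves as the comparator for Rad54/Ku70- and Rev3-deficient lines. Cells were exposed to compounds for 40 h at 37 C/5% CO2, and ATP-based luminescence (CellTiter-Glo) measured viability.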

[3] = qHTS assay for identifying genotoxic compounds that show differential cytotoxicity against isogenic chicken DT40 cell lines with known DNA damage response pathways - Rev3 mutant cell line (AID 743014); also: nearly all actives have a fitted effect of over 55% in size; also: potency is read from the fitted curve at half-maximal effect
[4] = qHTS assay for identifying genotoxic compounds that show differential cytotoxicity against isogenic chicken DT40 cell lines with known DNA damage response pathways - Rad54/Ku70 mutant cell line (AID 743015); also: nearly all actives have a fitted effect of over 60% in size; also: potency is read from the fitted curve at half-maximal effect
[5] = qHTS assay to identify small molecule antagonists of the androgen receptor (AR) signaling pathway - cell viability counter screen (AID 743033; also: nearly all actives have a fitted effect of over 45% in size)
[6] = qHTS assay to identify small molecule antagonists of the androgen receptor (AR) signaling pathway using the MDA cell line - cell viability counter screen (AID 743041; also: nearly all actives have a fitted effect of over 45% in size; also: potency is read from the fitted curve at half-maximal effect)
Summary of the method: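 Viability read by CellTiter-Fluor fluorescence in the same wells as the antagonist screen, added after 15.5 h of a 16 h, 37C exposure. Human breast carcinoma MDA-kb2 AR-luc cells, compounds co-dosed with agonist R1881.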

[7] = qHTS assay to identify small molecule antagonists of the thyroid receptor (TR) signaling pathway - cell viability counter screen (AID 743064); also: nearly all actives have a fitted effect of over 50% in size
Summary of the method: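 GH3.TRE-Luc cells, 4 h pre-plating; cpd + T3 1 nM final; 37 °C 23.5 h; CellTiter-Fluor 30 min; fluorescence read.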

[8] = qHTS assay to identify small molecule antagonists of the thyroid receptor (TR) signaling pathway (AID 743065); also: nearly all actives have a fitted effect of over 55% in size; also: potency is read from the fitted curve at half-maximal effect
Summary of the method: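 Antagonism measured as loss of luciferase signal in GH3 cells stably carrying a TRE-luciferase reporter, co-treated with compound and T3 (1 nM final) for 23.5 h at 37 C. Viability was read in the same well by CellTiter-Fluor.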

[9] = tested on: thyroid hormone receptor (rat, GH3 cells); test: qHTS assay to identify small molecule agonists of the thyroid receptor (TR) signaling pathway (AID 743066; calls by dose curve; also: potency is read from the fitted curve at half-maximal effect)
[10] = target: Estrogen receptor (Homo sapiens) (UniProt P03372); test: qHTS assay to identify small molecule antagonists of the estrogen receptor alpha (ER-alpha) signaling pathway (AID 743069; active = well fitted curve in the direction sought with a large enough effect in the signal ratio in the repeat runs, not every such curve was filed as active; the % refers to the signal ratio)
Summary of the method: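 Antagonist mode: compounds in DMSO were co-added with 17beta-estradiol to ER-alpha-bla HEK293 cells (2% charcoal-stripped serum) and left 18 h at 37C. Reporter inhibition was measured as FRET fluorescence after 2 h LiveBLAzer substrate at room temperature.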

[11] = qHTS assay to identify small molecule antagonists of the estrogen receptor alpha (ER-alpha) signaling pathway - cell viability counter screen (AID 743074; calls by dose curve;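 also: HEK293 cells carrying ER-alpha-UAS-bla reporter stimulated with 17beta-estradiol; nearly all actives have a fitted effect of over 45% in size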)
[12] = target: Estrogen receptor (Homo sapiens) (UniProt P03372); test: qHTS assay to identify small molecule agonists of the estrogen receptor alpha (ER-alpha) signaling pathway (AID 743075; calls by dose curve;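 also: HEK293 GripTite cells with ER-alpha and UAS-driven beta-lactamase reporter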)
[13] = target: Estrogen receptor (Homo sapiens) (UniProt P03372); test: qHTS assay to identify small molecule agonists of the estrogen receptor alpha (ER-alpha) signaling pathway using the BG1 cell line (AID 743079); also: nearly all actives have a fitted effect of over 20% in size; also: potency is read from the fitted curve at half-maximal effect
[14] = qHTS assay to identify small molecule antagonists of the estrogen receptor alpha (ER-alpha) signaling pathway using the BG1 cell line (AID 743080; calls by dose curve;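 also: BG1 cells stimulated with 17beta-estradiol alongside compound; nearly all actives have a fitted effect of over 25% in size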; also: potency is read from the fitted curve at half-maximal effect)
Summary of the method: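 Luminescence from a 4×ERE-luciferase reporter in BG1-Luc-4E2 cells served as read-out. Cells, pre-cultured 5 days in stripped-serum phenol-red-free medium, were exposed to compound with 17beta-estradiol co-stimulation for 21.5 h at 37 C.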

[15] = qHTS assay to identify small molecule antagonists of the estrogen receptor alpha (ER-alpha) signaling pathway using the BG1 cell line - cell viability counter screen (AID 743081);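 also: compound given together with 17beta-estradiol as the ER stimulus; nearly all actives have a fitted effect of over 45% in size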; also: potency is read from the fitted curve at half-maximal effect
Aromatase (Homo sapiens) = Aromatase (Homo sapiens) (UniProt P11511); test: qHTS assay to identify aromatase inhibitors (AID 743083); also: series mostly up to about 70 µM; nearly all actives have a fitted effect of over 55% in size
[16] = target: Androgen receptor (Homo sapiens) (UniProt P10275); test: qHTS assay to identify small molecule agonists of the androgen receptor (AR) signaling pathway (AID 743036; active = well fitted activation curve with a large enough effect in the signal ratio in the repeat runs, with a control signal flat, not every such curve was filed as active; the % refers to the signal ratio)
Summary of the method: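 AR-bla HEK293 cells, 2,000/well; 4 h preincubation 37C/5% CO2; compound (DMSO) 16 h at 37C; LiveBLAzer B/G FRET substrate 2 h RT; fluorescence intensity read-out.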

[17] = target: Androgen receptor (Homo sapiens) (UniProt P10275); test: qHTS assay to identify small molecule agonists of the androgen receptor (AR) signaling pathway using the MDA cell line (AID 743040; also: nearly all actives have a fitted effect of over 20% in size)
Summary of the method: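 Luciferase agonist assay: 16 h compound exposure at 37C without CO2 in MDA-kb2 AR-luc cells, whose MMTV promoter responds to both AR and GR. Luminescence measured after 30 min room-temperature incubation with ONE-Glo.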

[18] = target: Androgen receptor (Homo sapiens) (UniProt P10275); test: qHTS assay to identify small molecule antagonists of the androgen receptor (AR) signaling pathway using the MDA cell line (AID 743042; also: nearly all actives have a fitted effect of over 55% in size)
Summary of the method: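 Antagonist mode: compounds plus R1881 agonist added to MDA-kb2 AR-luc cells, incubated 16 h at 37C. Luciferase reporter luminescence quantified, with multiplexed CellTiter-Fluor readout for cell viability.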

[19] = target: Androgen receptor (Homo sapiens) (UniProt P10275); test: qHTS assay to identify small molecule antagonists of the androgen receptor (AR) signaling pathway (AID 743035; active = well fitted inhibition curve with a large enough effect in the signal ratio in the repeat runs, not every such curve was filed as active; the % refers to the signal ratio)
Summary of the method: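 Steps: seed AR-UAS-bla GripTite HEK293 cells, incubate 4 h at 37C; pin in test compound, then add agonist R1881; incubate 16 h at 37C; add LiveBLAzer B/G FRET substrate, 2 h at room temperature; read fluorescence.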

Chain of Estrogen receptor (Homo sapiens) (P03372 whole entry, looked up): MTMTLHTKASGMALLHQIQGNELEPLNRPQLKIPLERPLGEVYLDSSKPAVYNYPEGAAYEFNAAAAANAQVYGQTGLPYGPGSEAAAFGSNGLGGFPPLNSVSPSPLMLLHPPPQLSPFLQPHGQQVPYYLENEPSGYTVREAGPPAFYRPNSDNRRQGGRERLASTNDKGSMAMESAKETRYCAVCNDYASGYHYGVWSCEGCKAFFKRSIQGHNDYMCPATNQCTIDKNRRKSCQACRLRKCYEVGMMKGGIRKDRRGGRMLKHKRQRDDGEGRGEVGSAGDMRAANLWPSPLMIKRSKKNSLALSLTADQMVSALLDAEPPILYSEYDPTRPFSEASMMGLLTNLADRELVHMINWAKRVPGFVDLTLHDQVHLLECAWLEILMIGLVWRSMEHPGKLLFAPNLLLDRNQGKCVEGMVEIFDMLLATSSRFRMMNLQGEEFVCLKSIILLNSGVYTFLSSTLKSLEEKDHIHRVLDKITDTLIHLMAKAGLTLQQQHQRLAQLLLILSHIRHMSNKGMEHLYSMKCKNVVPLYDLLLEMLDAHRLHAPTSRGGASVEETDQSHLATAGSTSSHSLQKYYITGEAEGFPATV
Chain of Aromatase (Homo sapiens) (P11511 whole entry, looked up): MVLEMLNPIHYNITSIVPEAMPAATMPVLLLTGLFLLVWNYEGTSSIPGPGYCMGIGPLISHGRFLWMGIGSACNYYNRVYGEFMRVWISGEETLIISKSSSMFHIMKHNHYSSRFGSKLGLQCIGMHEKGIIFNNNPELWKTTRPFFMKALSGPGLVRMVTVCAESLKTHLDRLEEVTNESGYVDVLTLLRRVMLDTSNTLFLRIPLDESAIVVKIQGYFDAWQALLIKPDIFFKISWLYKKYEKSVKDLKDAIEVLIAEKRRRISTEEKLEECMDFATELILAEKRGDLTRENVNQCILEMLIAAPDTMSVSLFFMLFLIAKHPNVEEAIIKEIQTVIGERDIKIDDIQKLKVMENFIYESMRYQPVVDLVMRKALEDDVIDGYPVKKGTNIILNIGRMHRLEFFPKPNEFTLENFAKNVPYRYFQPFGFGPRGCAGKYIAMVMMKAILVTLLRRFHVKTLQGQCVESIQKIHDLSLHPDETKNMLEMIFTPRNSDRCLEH
Chain of Androgen receptor (Homo sapiens) (P10275 whole entry, looked up): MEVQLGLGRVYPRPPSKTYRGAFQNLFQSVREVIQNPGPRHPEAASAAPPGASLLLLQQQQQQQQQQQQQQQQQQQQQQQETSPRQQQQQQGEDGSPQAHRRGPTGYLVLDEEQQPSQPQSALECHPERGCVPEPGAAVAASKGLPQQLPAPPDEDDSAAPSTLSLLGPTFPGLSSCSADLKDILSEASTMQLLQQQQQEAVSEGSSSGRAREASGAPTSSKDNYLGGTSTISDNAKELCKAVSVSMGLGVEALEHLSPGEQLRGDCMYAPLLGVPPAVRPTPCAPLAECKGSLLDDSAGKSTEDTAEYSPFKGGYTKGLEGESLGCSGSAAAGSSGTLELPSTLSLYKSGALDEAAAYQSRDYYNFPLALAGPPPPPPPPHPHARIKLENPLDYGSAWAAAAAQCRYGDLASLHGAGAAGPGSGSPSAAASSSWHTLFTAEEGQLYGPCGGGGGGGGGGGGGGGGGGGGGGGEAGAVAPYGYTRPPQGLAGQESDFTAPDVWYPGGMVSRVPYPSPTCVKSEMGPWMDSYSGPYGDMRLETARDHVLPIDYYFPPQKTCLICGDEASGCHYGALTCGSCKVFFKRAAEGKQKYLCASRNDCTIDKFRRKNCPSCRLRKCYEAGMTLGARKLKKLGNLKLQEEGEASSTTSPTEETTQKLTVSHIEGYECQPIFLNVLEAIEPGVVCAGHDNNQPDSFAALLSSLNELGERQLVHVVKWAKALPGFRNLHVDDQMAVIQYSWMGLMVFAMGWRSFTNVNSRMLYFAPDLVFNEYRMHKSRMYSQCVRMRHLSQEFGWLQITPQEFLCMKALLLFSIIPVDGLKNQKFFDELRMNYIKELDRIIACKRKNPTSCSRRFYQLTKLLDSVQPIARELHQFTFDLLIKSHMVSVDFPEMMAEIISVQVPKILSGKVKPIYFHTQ

Compound	outcome [1]	Potency [2]	Potency [3]	Potency [4]	Potency [5]	Potency [6]	Potency [7]	Potency [8]	Potency [9]	Potency [10]	outcome [11]	Potency [12]	Potency [13]	Potency [14]	Potency [15]	Potency (Aromatase (Homo sapiens))	Potency [16]	Potency [17]	outcome [18]	outcome [19]
c1c[nH]cn1	inactive	inactive	inactive	inactive	inactive	inactive	inactive	inactive	inactive	inactive	inactive	inactive	inactive	inactive	inactive	inactive				
CCCCCCCC(=O)OC	inactive	inactive	inactive	inactive	inactive	inactive		inactive	inactive		inactive	inactive	inactive	inactive	inactive	inactive				
Nc1cc([N+](=O)[O-])ccc1O	inactive	inactive	inactive	inactive	inactive	54.5 µM (active) and 60.8 µM (active)		inactive	inactive		inactive				54.5 µM (active)	inactive	inactive	inactive	inactive	
Cc1ccc(N(C)C)cc1		inactive	inactive	inactive	inactive	inactive		inactive	inactive		inactive	inactive	61.1 µM (active)	inactive	inactive	inactive	inactive	inactive	inactive	inactive
OCCOCCOCCO	inactive	inactive	inactive	inactive		inactive	inactive				inactive	inactive	inactive	inactive	inactive	inactive	inactive	inactive	inactive	inactive
C=C(C)C(=O)Nc1ccc(Cl)c(Cl)c1	inactive	inactive	inactive	inactive		inactive	inactive	49.1 µM (active) and 54.3 µM (active)	inactive		inactive	inactive	inactive	69.3 µM (active) and 68.3 µM (active)	inactive	inactive				
O=c1[nH]nnc2ccccc12	inactive	inactive	inactive	inactive		inactive		inactive	inactive		inactive				inactive	inactive				
CC1=C(C)S(=O)(=O)CCS1(=O)=O	inactive		68.6 µM (active)	60 µM (active) and 61.1 µM (active)		inactive			inactive		inactive	inactive	inactive	inactive	inactive	inactive	inactive	inactive		inactive
CC1CCC(C(C)C)C(O)C1 (stereo not given)		inactive	inactive	inactive	inactive	inactive	inactive	inactive	inactive		inactive				inactive	inactive	inactive	inactive	inactive	inactive
OC[C@H]1O[C@@](CO)(O[C@H]2O[C@H](CO)[C@@H](O)[C@H](O)[C@H]2O)[C@@H](O)[C@@H]1O	inactive	inactive	inactive	inactive		inactive		inactive	inactive		inactive	inactive	inactive	inactive	inactive	inactive				
COc1ccc2cc([C@H](C)C(=O)O)ccc2c1	inactive				inactive	inactive	inactive	inactive	inactive		inactive				inactive					
O=C(O)c1cc(C(=O)O)cc(S(=O)(=O)O)c1	inactive	inactive	inactive	inactive		inactive	inactive	inactive	inactive		inactive				inactive	inactive				
CCCCC(CC)COC(=O)CCCCC(=O)OCC(CC)CCCC (stereo not given)	inactive				inactive	inactive	inactive	inactive	inactive		inactive	inactive	inactive	inactive	inactive	inactive				
CCCCN(CCCC)CCCC	inactive	inactive	inactive	inactive	inactive	inactive		inactive	inactive		inactive	inactive	inactive	inactive	inactive	inactive				
CC(=O)Nc1ccccc1	inactive	inactive	inactive	inactive		inactive	inactive	inactive	inactive		inactive	inactive	inactive	inactive	inactive	inactive				
CCCC(C)=O	inactive	inactive	inactive	inactive		inactive	inactive	inactive	inactive		inactive				inactive	inactive				
Cc1occc(=O)c1O	inactive	inactive	inactive	inactive	inactive	inactive		inactive	inactive and 50.9 µM (active)		inactive				inactive	inactive				
CCCCCC(N)=O	inactive	inactive	inactive	inactive	inactive	inactive		inactive	inactive		inactive				inactive	inactive				
COc1ccc(Nc2ccccc2)c(C)c1	inactive	inactive	inactive	inactive		inactive	inactive	inactive	inactive	inactive	inactive	inactive	inactive	inactive	inactive	inactive				

Source: PubChem BioAssay (Tox21)
